Results filed as inconclusive are left out. Calls of active or inactive are those of the source. Calls follow the shape of the dose curve; as a rule, active = well fitted curve in the direction sought with a large enough effect; inconclusive = small, poorly fitted or top-dose-only effect, or another doubt; inactive = no such curve, though single readings can be large; an effect the other way counts as inactive or inconclusive.
Tests used:
[1] = P-glycoprotein substrates identified in KB-8-5-11 adenocarcinoma cell line, qHTS therapeutic library screen (AID 1346987); also: nearly all actives have a fitted effect of over 65% in size
Outline: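 KB-8-5-11: colchicine-selected sub-line of KB-3-1 over-expressing P-gp; assay medium lacked colchicine. 72 h drug exposure at 37 degree C, CellTiter-Glo.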

[2] = tested on: Zika virus NS2B-NS3 protease (unlinked complex); test: Primary screen GU Rhodamine qHTS for Zika virus inhibitors: Unlinked NS2B-NS3 protease assay (AID 1347159); also: nearly all actives have a fitted effect of over 60% in size
Outline: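 Noncovalent NS2B hydrophilic domain/NS3 protease complex (25 nM final) in 10 mM Tris-HCl pH 8.0, 0.01% Tween 20, preincubated 15 min with compounds (up to 114 microM), then 1.5 microM Rhodamine110 substrate. Fluorescence change over 15 min fitted to 4-parameter Hill.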

[3] = tested on: Zika virus NS2B-NS3 protease (linked construct); test: Primary screen NINDS Rhodamine qHTS for Zika virus inhibitors (AID 1347160); also: nearly all actives have a fitted effect of over 55% in size
Outline: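 Purified NS2B-NS3 protease with the NS2B hydrophilic domain joined by a flexible linker (25 nM) in 10 mM Tris-HCl pH 8.0, 0.01% Tween 20, preincubated 15 min at RT with compound; Rhodamine110 peptide substrate 1.5 µM; fluorescence change over 15 min; 4-parameter Hill fit.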

Measured: Potency

O=C(CC1CC(c2ccc(F)cc2F)=NO1)N1CCOCC1 (stereo not given)
inactive: [1] | [2] | [3]

CC1(C)CC[C@]2(C(=O)O)CC[C@]3(C)C(=CCC4[C@@]5(C)C[C@H](O)[C@H](O[C@@H]6O[C@H](CO)[C@@H](O)[C@H](O)[C@H]6O)[C@@](C)(CO)C5[C@H](O)C[C@]43C)[C@@H]2C1 (stereo not given in full)
inactive: [1] | [2] | [3]

CCC1(O)CC2c3cc(OC)c(OC)cc3CCN2CC1CC(C)C (stereo not given)
inactive: [1] | [2] | [3]

CC(=O)/C=C/[C@H]1[C@](C)(O)[C@@H](O)[C@H](O)C2C(C)(C)CCC[C@@]21C (stereo not given in full)
inactive: [1] | [2] | [3]

CC1=CC(=O)CC(C)(C)C1CCC(C)O[C@@H]1O[C@H](CO)[C@@H](O)[C@H](O)[C@H]1O (stereo not given in full)
inactive: [1] | [2] | [3]

CCC(C)C(N)C(=O)NCCN1CCOCC1 (stereo not given)
inactive: [1] | [2] | [3]

COc1ccc(CCC(=O)O)c(O[C@@H]2O[C@H](CO)[C@@H](O)[C@H](O)[C@H]2O)c1
inactive: [1] | [2] | [3]

CC(NC(=O)CC(=O)O)C(=O)Nc1ccccc1C(N)=O (stereo not given)
inactive: [1] | [2] | [3]

Cc1ccc(Nc2nnc(-c3ccc([N+](=O)[O-])cc3)o2)cc1Cl
inactive: [1] | [2] | [3]

COC(=O)C1=CO[C@@H](O[C@@H]2O[C@H](CO)[C@@H](O)[C@H](O)[C@H]2O)[C@H]2[C@@H]1C=C[C@]21C=C([C@H](C)OC(=O)/C=C/c2ccc(O[C@@H]3O[C@H](CO)[C@@H](O)[C@H](O)[C@H]3O)cc2)C(=O)O1
inactive: [1] | [2] | [3]
